Screening results: PubChem BioAssay, several laboratories
Shown are actives, neighbours in structure and some others; about 3.2% of the full set was active somewhere.
Pemphigus Ab inh: inhibitors of pemphigus antibody binding to human desmoglein-3; DSG3-coupled beads, scFv-anti-DSG3-GFP binding, flow cytometry; stronger effect = lower value; AID 588358; binding (percent of control), % at 10 µM; 310,000 compounds, 0.48% hits;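 active = binding more than 3 SD below its plate's average and above zero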
NadD block: NadD (S. aureus) enzyme inhibition. purified NadD enzyme, colorimetric absorbance read-out. inhibition, % at 20 µM. 360,000 compounds, 0.78% hits. AID 602399; in the data active = inhibition above about 26%
rCAG RNA binder: molecules binding r(CAG) RNA repeats. 370,000 compounds, 1.3% hits. inhibition, % at 3 µM. AID 651821. r(CAG) RNA repeat, TO-PRO-1 dye displacement fluorescence;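 active = inhibition above the plate cutoff, the mean of all test compounds on that plate plus 3 SD, cut at about 35% in these data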;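 note: 0% = DMSO alone and 100% = 100 µM mitoxantrone as full dye displacement; higher means more dye released from RNA so lower well fluorescence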
MsrA act: activates bovine MsrA enzyme; activation, % at 10.6 µM; purified bovine MsrA, absorbance read-out; 360,000 compounds, 0.3% hits; in the data active = activation above about 7.5%;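 note: 0% = vehicle and 100% = reference activator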
MsrA inh: inhibitors of bovine MsrA; purified bovine MsrA, absorbance read-out; inhibition, % at 15.5 µM; 360,000 compounds, 0.75% hits; in the data active = inhibition above about 4.5%;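 note: 0% = vehicle wells with enzyme and 100% = reference inhibitor wells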
DAGLB inhibitor: diacylglycerol lipase beta (human) inhibition. inhibition, % at 5.17 µM. 340,000 compounds, 0.059% hits. HEK293T DAGLB membrane lysate, EnzChek fluorogenic substrate; in the data active = inhibition above about 34%;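 note: 0% = enzyme with vehicle and 100% = wells lacking enzyme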
Target sequence (Q8NCG7 whole entry, looked up): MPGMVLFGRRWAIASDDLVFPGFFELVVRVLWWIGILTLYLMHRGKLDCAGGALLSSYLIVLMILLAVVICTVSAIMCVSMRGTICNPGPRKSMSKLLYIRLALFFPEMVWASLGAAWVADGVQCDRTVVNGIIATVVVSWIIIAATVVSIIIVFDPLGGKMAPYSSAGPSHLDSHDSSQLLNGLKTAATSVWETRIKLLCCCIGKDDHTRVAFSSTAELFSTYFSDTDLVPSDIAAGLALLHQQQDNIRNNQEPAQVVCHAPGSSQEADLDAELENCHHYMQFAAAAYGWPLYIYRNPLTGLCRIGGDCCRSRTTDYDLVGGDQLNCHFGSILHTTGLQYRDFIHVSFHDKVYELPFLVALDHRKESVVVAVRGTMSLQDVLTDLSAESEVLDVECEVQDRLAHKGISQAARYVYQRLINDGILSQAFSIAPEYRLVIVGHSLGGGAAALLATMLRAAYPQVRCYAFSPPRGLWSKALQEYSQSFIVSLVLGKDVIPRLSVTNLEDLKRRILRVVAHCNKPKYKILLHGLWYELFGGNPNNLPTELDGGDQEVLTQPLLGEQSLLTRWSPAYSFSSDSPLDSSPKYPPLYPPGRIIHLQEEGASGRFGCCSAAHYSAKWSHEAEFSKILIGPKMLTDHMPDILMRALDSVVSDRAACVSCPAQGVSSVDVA
rCAG bind conf: r(CAG) RNA repeat binding, confirmation; shares compounds with rCAG RNA binder; TO-PRO-1 dye displacement fluorescence; inhibition, % at 3 µM; 4,300 compounds, 70% hits; AID 652065;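 active = inhibition above a per-plate cutoff, the mean inhibition of sample wells plus 3 SD, cut at about 35% in these data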;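 note: loss of TO-PRO-1 fluorescence as compound displaces dye from 1x1 AA loop RNA; 0% = DMSO only wells and 100% = 100 µM mitoxantrone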
dCAG dye counter: DNA CAG dye complex inhibition counter-screen. shares compounds with rCAG RNA binder. d(CAG) DNA oligo TO-PRO-1 dye displacement, fluorescence. inhibition, % at 3 µM. 4,300 compounds, 94% hits. AID 652068;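 active = inhibition above its plate's cutoff, the mean test-well inhibition plus 3 SD, cut at about 4.8% in these data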;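 note: 0% = DNA dye mix with DMSO and 100% = 100 µM mitoxantrone; hits displace the dye from DNA and so lower well fluorescence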
An asterisk follows results filed as active; nt = no result given.

SMILES	Pemphigus Ab inh	NadD block	rCAG RNA binder	MsrA act	MsrA inh	DAGLB inhibitor	rCAG bind conf	dCAG dye counter
COc1cc(/C=C2/C(=O)NN(c3cccc(F)c3)C2=O)ccc1OC(=O)c1ccco1	114	21	46*	-2	-1	16	82*	44*
Cc1nc2c(C(=O)NCc3ccccc3Cl)c[nH]n2c(=O)c1Cl	102	29	81*	0	1	12	58*	21*
O=C(O)CC/C(=C\c1ccc(N2CCOCC2)c([N+](=O)[O-])c1)c1nc2ccccc2s1	101	10	48*	-6	3	19	66*	25*
O=C(NNc1ccc(C(F)(F)F)cc1[N+](=O)[O-])c1ccc(NS(=O)(=O)c2ccc(F)cc2)cc1	92	1	71*	-1	0	20	61*	22*
N#Cc1c(-c2ccc(Cl)cc2)cc(-c2cccs2)nc1SCC(=O)O	94	16	66*	5	1	6	62*	25*
O=S(=O)(Nc1ccc(S(=O)(=O)N2CCCCC2)cc1)c1ccc(Br)s1	107	-3	60*	-3	-1	6	60*	16*
CCOC(=O)N1CCN(C(=O)CCCCCn2c(=S)[nH]c3cc4c(cc3c2=O)OCO4)CC1	98	-3	-1	-5	0	-1	nt	nt
COc1ccc(-c2csc(/C(C#N)=C(\O)CSc3nccn3C)n2)cc1OC	101	14	38*	2	1	0	59*	22*
C=CCOc1cccc(C2C(C(=O)c3cc4ccccc4o3)=C(O)C(=O)N2c2cc(C)on2)c1 (stereo unspecified)	92	15	66*	-2	1	10	76*	40*
Fc1cccc2sc(Nc3nc4cc5c(cc4s3)OCO5)nc12	97	28	67*	-5	4	0	54*	33*
C#CCNC(=O)C[C@H]1C[C@@]2(C(=O)OC)C(=C[C@H](COCc3ccccc3)O[C@@H]2C)N(Cc2cccc3ccccc23)C1=O	nt	nt	8	nt	nt	nt	nt	nt
COc1ccccc1NS(=O)(=O)c1cc([N+](=O)[O-])ccc1N/N=C/c1c[nH]c2ccccc12	151	26	74*	-1	0	18	71*	36*
CCCN1CCCCC(NC(=O)c2c(F)cccc2F)C1=O (stereo unspecified)	nt	nt	1	nt	0	nt	nt	nt
CCOc1ccc(NC(=O)CCC(=O)NNC(=O)COc2ccc(C)cc2Br)cc1	96	3	-5	-1	0	3	nt	nt
Cc1ccc(OCc2nnc(SCC(=O)c3ccc(-c4ccccc4)cc3)n2Cc2ccco2)cc1	nt	nt	16	nt	nt	nt	nt	nt
O=C(NN1C(=O)/C(=C\c2ccc(O)c([N+](=O)[O-])c2)SC1=S)c1ccccc1Cl	91	-5	5	-5	4	31	nt	nt
CC1(C)Cc2c(sc3nc(SCC(=O)O)nc(N)c23)CO1	116	-2	2	-2	0	1	nt	nt
O=C(Nc1ccc(Cl)cc1)OC1CCC12CCC(c1ccccc1)CC2 (stereo unspecified)	nt	nt	2	nt	nt	nt	nt	nt
O=C(Cn1cc(-c2ccccn2)nn1)NS(=O)(=O)c1cccc(OC(F)F)c1	nt	-3	0	-8	0	nt	nt	nt
O=C(O)CC/C(=N\Nc1ccccc1[N+](=O)[O-])c1cccs1	100	1	nt	-3	nt	18	nt	nt
COc1cc(C(c2c(C(=O)O)[nH]c3ccccc23)c2c(C(=O)O)[nH]c3ccccc23)ccc1OCc1ccccc1	105	24	94*	-4	1	17	90*	68*
CCC(C)NC(=O)CSc1nc2c(sc(=S)n2-c2cc(Cl)ccc2OC)c(=O)[nH]1 (stereo unspecified)	106	-1	46*	0	2	7	38*	8.5*
O=C(N/N=C/c1cc([N+](=O)[O-])cc([N+](=O)[O-])c1O)/C(=C\c1cccs1)NC(=O)c1ccccc1	92	39*	68*	-10	3	21	84*	53*
O=C(O)c1cccc2c1-c1ccccc1/C2=N\Nc1ccccc1	100	-5	29	-4	0	5	nt	nt
COc1cc(OC)c(OC)cc1/C=N/NC(=O)c1ccc2nc[nH]c2c1	117	-8	-5	-3	2	1	nt	nt
SMILES	Pemphigus Ab inh	NadD block	rCAG RNA binder	MsrA act	MsrA inh	DAGLB inhibitor	rCAG bind conf	dCAG dye counter
Cc1noc(C)c1-c1ccc(C(=O)NCCN2CCOCC2)c2occc12	nt	-1	1	-1	-1	nt	nt	nt
Cc1ccc(/C=C2\SC(=S)N(C(Cc3ccccc3)C(=O)O)C2=O)cc1 (stereo unspecified)	112	18	42*	-5	1	17	80*	37*
O=S1(=O)CCOC(CO)CN1Cc1ccc(Cl)c(Cl)c1 (stereo unspecified)	94	-3	4	-1	0	-2	nt	nt
O=C(CSc1nnc(COc2ccccc2)n1Cc1ccco1)Nc1ccc(OCc2ccccc2)cc1	nt	nt	7	nt	nt	nt	nt	nt
Cc1cc2oc(=O)cc(CNc3ccccc3F)c2cc1O	100	-9	4	0	-1	0	nt	nt
CC(C)N1CCCCC(NC(=O)c2ccc(Cl)cc2Cl)C1=O (stereo unspecified)	nt	nt	4	nt	nt	nt	nt	nt
COc1ccc(-c2cc(C(=O)NC(Cc3cc4ccccc4[nH]3)C(=O)O)c(C)o2)cc1OC (stereo unspecified)	85	1	49*	-2	1	6	50*	15*
COc1ccc(-n2nc(C(=O)NCC(=O)NCCC3=CCCCC3)c3ccccc3c2=O)cc1OC	nt	-5	36*	-3	2	-3	5	7.3*
CCOc1ccc(S(=O)(=O)Nc2cc(SCC(=O)O)c(O)c3ccccc23)cc1	104	9	36*	-3	2	-6	60*	24*
CCOC(=O)c1ccc(S(=O)(=O)Nc2nc3cc(S(=O)(=O)NC4=NCCCCC4)ccc3s2)cc1	105	7	59*	0	2	-3	56*	23*
COC(=O)c1sc(NC(=O)c2cc(-c3ccccc3)nc3ccccc23)c(C#N)c1C	53	21	27	-2	0	9	nt	nt
CCn1c(O)c(N=NC(=O)CNC(=O)c2ccco2)c2ccccc21	100	-6	2	-7	1	-2	nt	nt
COc1ccc(/C=N\NC(=O)c2ccc([N+](=O)[O-])c(C)c2)cc1COc1ccccc1C(N)=O	104	19	14	-6	3	5	nt	nt
COc1cc(/C=N/Nc2ccc(Cl)c(C(=O)O)c2)ccc1OC(=O)c1ccccc1F	99	5	66*	-4	3	6	80*	47*
